Where two headings read alike, the source gives them in different places.

Drawing on paper PMC11062922 (Nature Chemical Biology, 2023), this text covers potency estimated from few doses for seven compounds.

Holding throughout (design): species or system human, MV4-11 + K-562 + COLO205 + SK-N-BE2 + OVCAR-8
One test concerns CLK4. To be noted: read-out: apparent Kd, compound concentrations: 100 nM and 1000 nM (sheet 'Samples'), n = 1.
Another test relates to CSNK2A2. To be noted: read-out: apparent Kd, compound concentrations: 100 nM and 1000 nM (sheet 'Samples'), n = 1.
For a further test, the system named is PDXK. Particulars: read-out: apparent Kd; compound concentrations: 100 nM and 1000 nM (sheet 'Samples'), CATDS: 0.33190254365372501; n = 1.
In a further test the test system is CSNK1A1. Particulars: read-out: apparent Kd, compound concentrations: 100 nM and 1000 nM (sheet 'Samples'), n = 1.
A further test relates to CSNK1D. Particulars: read-out: apparent Kd, compound concentrations: 100 nM and 1000 nM (sheet 'Samples'), n = 1.
The test system of another test is CSNK1E. To be noted: read-out: apparent Kd, compound concentrations: 100 nM and 1000 nM (sheet 'Samples'), n = 1.
A further test concerns MAPK14. To be noted: read-out: apparent Kd, compound concentrations: 100 nM and 1000 nM (sheet 'Samples'), n = 1.
The test system of the next test is MAPK9. Particulars: read-out: apparent Kd; compound concentrations: 100 nM and 1000 nM (sheet 'Samples'), CATDS: 0.114122400306413; n = 1.
Another test deals with MAPKAPK2. Particulars: read-out: apparent Kd, compound concentrations: 100 nM and 1000 nM (sheet 'Samples'), n = 1.
The subject of the next test is MAPK11. To be noted: read-out: apparent Kd, compound concentrations: 100 nM and 1000 nM (sheet 'Samples'), n = 1.
The test system of another test is RIPK2. To be noted: read-out: apparent Kd; compound concentrations: 100 nM and 1000 nM (sheet 'Samples'), CATDS: 0.10111059470888201; n = 1.
The subject of another test is ILK. Particulars: read-out: apparent Kd; compound concentrations: 100 nM and 1000 nM (sheet 'Samples'), CATDS: 0.22050260792915999; n = 1.
A further test concerns IRAK3. To be noted: read-out: apparent Kd; compound concentrations: 100 nM and 1000 nM (sheet 'Samples'), CATDS: 0.257263100547858; n = 1.
In a further test the test system is RET. Particulars: read-out: apparent Kd; compound concentrations: 100 nM and 1000 nM (sheet 'Samples'), CATDS: 0.29305960370360601; n = 1.
For a further test, the system named is T1, DJA1.
T1 construct: gene DNAJA1
Particulars: read-out: apparent Kd; compound concentrations: 100 nM and 1000 nM (sheet 'Samples'), CATDS: 7.1447025322651805E-2; n = 1.

For the next test, the system named is MAPK10. Particulars: read-out: apparent Kd; compound concentrations: 100 nM and 1000 nM (sheet 'Samples'), CATDS: 7.1245555578464306E-2; n = 1.
The next test deals with NQO2. To be noted: read-out: apparent Kd; compound concentrations: 100 nM and 1000 nM (sheet 'Samples'), CATDS: 7.6337001924779102E-2; n = 1.
The test system of another test is FLT3. To be noted: read-out: apparent Kd; compound concentrations: 100 nM and 1000 nM (sheet 'Samples'), CATDS: 0.137141810176551; n = 1.
The next test concerns MAP2K1. To be noted: read-out: apparent Kd; compound concentrations: 100 nM and 1000 nM (sheet 'Samples'), CATDS: 0.12402883868582899; n = 1.
The subject of another test is MAP3K12. To be noted: read-out: apparent Kd; compound concentrations: 100 nM and 1000 nM (sheet 'Samples'), CATDS: 0.14214405219183901; n = 1.
The next test deals with PIK3C2A. Particulars: read-out: apparent Kd; compound concentrations: 100 nM and 1000 nM (sheet 'Samples'), CATDS: 0.1177028048525; n = 1.
The subject of the next test is PLK1. To be noted: read-out: apparent Kd; compound concentrations: 100 nM and 1000 nM (sheet 'Samples'), CATDS: 0.134584248305568; n = 1.
A further test relates to CSNK2A1;CSNK2A3. To be noted: read-out: apparent Kd; compound concentrations: 100 nM and 1000 nM (sheet 'Samples'), CATDS: 0.28521766566088902; n = 1.
The next test has as its system DYRK1A. Particulars: read-out: apparent Kd; compound concentrations: 100 nM and 1000 nM (sheet 'Samples'), CATDS: 0.224085831089785; n = 1.

With `Nc1ncnc2[nH]c(-c3ccccc3)nc12` [AH5015_KCGS], the potency estimated from few doses in the test on CLK4 (CATDS: 0.40901388179724202) is 1090 nM; with CSNK2A2 (CATDS: 0.28231341025767498), 2320 nM; with PDXK, 1610 nM.

With `Fc1ccc(-c2ncn(CCCNCc3ccccc3)c2-c2ccncc2)cc1` [SB-210486], the potency estimated from few doses with CSNK1A1 (CATDS: 0.128304526213217) was 1360 nM; in the test with CSNK1D (CATDS: 0.26868989903925999), 280 nM; with CSNK1E (CATDS: 0.162916255761588), 716 nM; in the test on MAPK14 (CATDS: 0.19130895998185199), 509 nM; with MAPK9, 2070 nM; with MAPKAPK2 (CATDS: 0.22954264686774201), 363 nM.

Turning to `CC1(C)CC(n2cnc(-c3ccc(F)cc3)c2-c2ccnc(N)n2)CC(C)(C)N1` [SB-221466], the potency estimated from few doses in the test on CSNK1A1 (CATDS: 9.6046167396209803E-2) was 694 nM; with CSNK1D (CATDS: 0.25228114630202902), 37.6 nM; in the test on CSNK1E (CATDS: 0.19281480161649001) it was 65.4 nM; with MAPK11 (CATDS: 9.0675457178051394E-2), 958 nM; in the test with MAPK14 (CATDS: 0.38213111916194098), 18.8 nM; in the test on MAPKAPK2 (CATDS: 0.16941172485113901), 89.6 nM. Moreover, the potency estimated from few doses with RIPK2 was 537 nM.

Regarding `COc1cc(/C=N/Nc2ncnc3c2cnn3C(C)C)ccc1O` [GW644007X], the potency estimated from few doses in the test with CLK4 (CATDS: 0.240063768784822) was 1750 nM; with ILK, 2110 nM; in the test with IRAK3 it was 1520 nM; in the test on RET, 1190 nM.

On to `CCOc1nccc(-c2c(-c3ccc(F)cc3)ncn2C2CCNCC2)n1` [SB-249175], for which the potency estimated from few doses with CSNK1A1 (CATDS: 0.102503652768427) is 294 nM; in the test on CSNK1D (CATDS: 0.31219473795395603), 16.6 nM; in the test with CSNK1E (CATDS: 0.18119769412776501) it was 46.9 nM; with DJA1 it was 1630 nM; in the test with MAPK10, 1660 nM; in the test on MAPK11 (CATDS: 7.9204394656965396E-2) it was 935 nM. For the same compound, the potency estimated from few doses with MAPK14 (CATDS: 0.21634918417803001) was 31.9 nM; in the test with MAPKAPK2 (CATDS: 0.24140517483875701) it was 25.8 nM; with NQO2 it was 1130 nM.

In the case of `CC(C)(C)n1cnc2c(N)ncnc21` [SKF-97359], the potency estimated from few doses is 1870 nM in the test on CSNK1A1 (CATDS: 0.118789019342549); 1680 nM with CSNK1D (CATDS: 0.12511674231417799); 2330 nM in the test on CSNK1E (CATDS: 0.10783492256042899); 1410 nM in the test on FLT3; 1710 nM in the test on MAP2K1; 1320 nM in the test with MAP3K12. In addition, the potency estimated from few doses with PIK3C2A is 1910 nM; in the test on PLK1 it was 1460 nM.

For `N=C1N=C(N)S/C1=C\c1ccc2ncccc2c1` [RO4509407-000], the potency estimated from few doses in the test with CLK4 (CATDS: 0.20208548416979799) was 1310 nM; with CSNK2A1;CSNK2A3, 612 nM; with CSNK2A2 (CATDS: 0.32436684951211903), 488 nM; in the test with DYRK1A it was 1010 nM.
